# The whole screen tested about 330,000 compounds, of which about 1,900 (0.58%) were called active. Not shown: some 4% with an inconclusive outcome. These entries were drawn from the full list. Results with a measured potency or affinity are listed apart. A number with no mark means an inactive call. Cut-off read from the data, not from the text of the source: inconclusive = inhibition above about 70% without an active follow-up result; inactive = below that.
# Test: M. tuberculosis growth inhibition, HTS (AID 449762);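 note: bacterial growth assessed after seven days of incubation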
# Details: M. tuberculosis H37Rv growth inhibition, 7H9 media; at 25 µM; active compounds read high
row,Compound,inhibition
1,COc1ccc(S(=O)(=O)Nc2c3ccccc3nc(=O)n2-c2ccccc2)cc1,5.16%
2,O=C1CCC(C(=O)N(Cc2cccs2)C2(C(=O)NC3CCCCC3)CCCCC2)N1 (stereo not drawn),1.48%
3,O=C1C=C(c2ccc(Oc3ccccc3)cc2)C[C@@H](c2ccc(F)cc2)C1,24.8%
4,CCOc1ccc(OCCCC(=O)Nc2cc(Cl)ccc2-n2cncn2)cc1,9.23%
5,N#CC(C#N)=C1CCc2ccccc2N1,-3.11%
6,O=C(NCCO)/C(=C\c1ccc([N+](=O)[O-])o1)NC(=O)c1ccccc1,59%
7,CCCCOC(=O)/C(=C\c1ccc([N+](=O)[O-])o1)NC(=O)c1ccccc1,-4.98%
8,COc1ccc(C2C(C(=O)Nc3ccccn3)=C(C)Nc3ncnn32)c(OC)c1 (stereo not drawn),-4.42%
9,COc1ccc(OC)c(-c2csc(NC(=O)CSc3ccccc3)n2)c1,-4.32%
10,COc1ccc(CC(=O)Nc2ccc(S(=O)(=O)Nc3onc(C)c3C)cc2)cc1OC,5.55%
11,COc1ccc(C2NN=C(c3c[nH]c4ccccc34)C2O)cc1 (stereo not drawn),4.48%
12,COc1ccc(NC(=O)COC(=O)CCCc2c[nH]c3ccccc23)cc1,37.6%
13,O=C(COC(=O)c1ccc2c(c1)C(=O)N(CCc1ccccc1)C2=O)Nc1ccc(OC(F)F)cc1,-2.61%
14,CCC(CO)(C(=O)OC1C[N+]2(C)CCC1CC2)c1ccccc1 (stereo not drawn),-13.2%
15,CCOC(=O)N1CCN(Cc2ccc(O)c3ncccc23)CC1,55.4%
16,OCCN1CCN(Cc2cc(Cl)c3cccnc3c2O)CC1,6.31%
17,CC(=O)Nc1ccc(S(=O)(=O)NCCc2c[nH]c3ccc(C)cc23)cc1,0.51%
18,COc1ccc(CNC(=O)[C@@H]2CC=C[C@@H]3CCN(Cc4ccc(Cl)c(Cl)c4)C(=O)[C@@H]32)cc1,18.4%
19,COc1ccc(OCCCCN(C)Cc2ccccc2)cc1,13.7%
20,O=C(NNC(=S)Nc1ccccc1)c1ccncc1,7.24%

row,Compound,inhibition
1,CCOc1ccc(C2c3[nH]c4ccccc4c3CCN2Cc2cccn2-c2ncccn2)cc1 (stereo not drawn),67.7%
2,COc1cccc(C2c3[nH]c4ccccc4c3CCN2Cc2cccn2-c2ncccn2)c1 (stereo not drawn),2.06%
3,Cc1ccc(CNC(=O)CSCc2cccc(F)c2)cc1,12.3%
4,CNC(=S)N/N=C/c1c(C)nn(-c2ccc(F)cc2)c1Cl,6.49%
5,CC1=C(C)CC(C(=O)Nc2nccs2)C(C(=O)O)C1 (stereo not drawn),-4.95%
6,S=c1nccc(-c2ccc(Cl)cc2)[nH]1,54.5%
7,S=c1nccc(-c2ccc3c(c2)CCO3)[nH]1,3.97%
8,COc1ccc(C2C(C#N)=C(N)Oc3cc(C)n(Cc4ccncc4)c(=O)c32)cc1 (stereo not drawn),-7.68%
9,O=C(CCn1cnc2ccccc2c1=O)Nc1ccc2c(c1)OCCO2,-3.32%
10,CCN(CC)c1ccc2c(C)c(Cl)c(=O)oc2c1,-3.19%
11,CCN(CC)c1ccc2c(Cl)cc(=O)oc2c1,5.83%
12,Cc1nc(C)c(C(=O)OCC(=O)NCc2ccccc2Cl)s1,3.01%
13,CCOC(=O)c1cnc2ccc(OCC)cc2c1N1CCN(C)CC1,4.95%
14,CCOC(=O)c1cnc2ccc(OCC)cc2c1N1CCN(c2ccccc2OC)CC1,63.7%
15,C=CCN(CC(=O)NCc1ccccc1)C(=O)c1csnn1,-1.06%
16,O=C(O)C1CC=CCC1C(=O)NCCCN1CCCC1=O (stereo not drawn),-30.3%
17,O=C([O-])c1ccc(-[n+]2c(-c3ccccc3)cc(-c3ccccc3)cc2-c2ccccc2)cc1,55.9%
18,Cc1ccc(-c2cc(-c3ccc(C)cc3)[n+](-c3ccc(C(=O)O)cc3)c(-c3ccc(C)cc3)c2)cc1,6.26%
19,Cc1ccc(-c2cc(-c3ccccc3)cc(-c3ccccc3)[n+]2-c2ccc(C(=O)O)cc2)cc1,-6.06%
20,O=[N+]([O-])c1ccc(-[n+]2c(-c3ccccc3)cc(-c3ccccc3)cc2-c2ccccc2)cc1,8.42%

row,Compound,inhibition
1,O=[N+]([O-])c1ccc2nc(-[n+]3c(-c4ccccc4)cc(-c4ccccc4)cc3-c3ccccc3)[nH]c2c1,27.2%
2,O=C(O)c1ccc(-[n+]2c(-c3ccccc3)cc(-c3ccccc3)cc2-c2ccccc2)cc1,-13.1%
3,CC(C)(C)OC(=O)[C@H](Cc1ccccc1)NC(=O)c1nc[nH]c1C(=O)N[C@@H](CCCCN)C(=O)OC(C)(C)C,-1.19%
4,CC(Cc1ccco1)NC(=O)c1ccc(C(F)(F)F)cc1 (stereo not drawn),4.71%
5,COc1ccc(Cl)cc1NC(=O)NCCN1CCNC1=O,0.11%
6,COc1ccc(/C(N)=N/OC(=O)CCCc2ccccc2)cc1OC,14.8%
7,O=C(O)c1cccc(NC(=O)c2cc(S(=O)(=O)N3CCOCC3)cs2)c1,-7.54%
8,CCOC(=O)N1CCC(N(CCN(C)C)C(=S)Nc2ccccc2OCC)CC1,7.57%
9,CC1CCC(NCc2ccco2)CC1 (stereo not drawn),-0.39%
10,CCC1=C(OC(=O)N(CC)CC)N2C(=O)OC(=NCCc3c[nH]c4ccccc34)[C@]2(Cc2ccccc2)[C@H]2C1=CC[C@H]1C(=O)N(C)C(=O)[C@H]12,68.8%
11,CCC1=C(OC(=O)N(CC)CC)N2C(=O)OC(=NCCc3c[nH]c4ccccc34)[C@]2(Cc2ccccc2)[C@H]2C1=CC[C@H]1C(=O)N(CC)C(=O)[C@H]12,-7.04%
12,O=C(NCC1CCCO1)C(=O)N/N=C/c1c(F)cccc1Cl (stereo not drawn),5.59%
13,NC(N)=Nc1nc2ccccc2o1,4.74%
14,CCCCN(C(=O)c1cnccn1)c1c(N)n(CCC)c(=O)[nH]c1=O,-6.33%
15,N#Cc1ccc(OCC(O)CN2CCN(CC(O)COc3ccc(C#N)cc3)CC2)cc1 (stereo not drawn),-5.84%
16,CCC(=O)c1ccc(OCC(O)CN2CCN(c3ccc(F)cc3)CC2)cc1 (stereo not drawn),-1.98%
17,OC(CN1CCN(c2ncc(C(F)(F)F)cc2Cl)CC1)c1ccccc1 (stereo not drawn),32.4%
18,CCC(=O)c1ccc(OCC(O)CN2CCN(c3ccccn3)CC2)cc1 (stereo not drawn),4.67%
